Measured values as given in PubChem BioAssay AID651717 (Broad Institute, 2012).
In all, about 1,200 compounds went through this assay and about 950 (79%) were called active. The set was probably picked from earlier hits. Only a sample is shown. Results with a measured potency or affinity are listed apart. A number with no mark means an inactive call.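 Rule for the calls: active = signal rises and fitted curve reaches 40% activity at or below the top valid tested dose, in every replicate test; inconclusive = replicate tests give mixed calls; inactive = the rest, including activity in the opposite direction.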

Assay: compounds raising Bmi1 reporter signal – mouse embryonic stem cells, luciferase, cherry-pick, esBAF inhibitor project, dose response (AID 651717);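 note: luciferase knocked into Bmi1 locus with EF-1a renilla as cell number control; rising ratio signals esBAF inhibition which derepresses Bmi1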
Details: mESC Bmi1-luciferase reporter, firefly/renilla ratio, 24 h, stronger effect = higher value; at 35 µM unless noted

| Compound | max activity |
| --- | --- |
| COc1ccc(-c2cc(C(=O)Nc3cc(OC)cc(C(=O)Nc4cccc(C(F)(F)F)c4)c3)[nH]n2)cc1 | 9.94% [at 4.2 µM] |
| CCOC(=O)COc1c(OC)cc(Cl)cc1C1Nc2ccccc2C(=O)N1c1cccc(C)c1 (stereo unspecified) | 28.5% |
| O=C(Nc1ccc(Cc2ccc(NC(=O)Nc3cccnc3)cc2)cc1)Nc1cccnc1 | 25.6% [at 16 µM] |
| Cc1ccc(NCC(=O)N/N=C\C(Br)=C\c2ccccc2)cc1 | 8.26% [at 16 µM] |
| CC=Cc1ccc2n(c1=O)C[C@@H]1[C@@H](CO)[C@H](C(=O)Nc3ccc(-c4ccccc4)cc3)N(C)[C@H]21 (mixture of isomers) | -24.6% |
| CC=Cc1ccc2n(c1=O)C[C@H]1[C@H](CO)[C@@H](C(=O)Nc3ccc(-c4ccccc4)cc3)N(CC)[C@@H]21 (mixture of isomers) | 5.58% [at 0.26 µM] |
| CC(=O)c1ccc(N(C(=O)Cc2c[nH]c3ccccc23)C(C(=O)NC2CCCCC2)c2cccs2)cc1 (stereo unspecified) | -9.23% |
| Cc1ccc2c(c1)Sc1ccccc1CC2=O | 16.2% |
| Cn1c(SCc2nc3ccccc3s2)nnc1-c1ccc2c(c1)OCO2 | 27.7% |
| O=C1Nc2ccccc2N=C(c2ccc3c(c2)OCO3)C1N(CCc1ccccc1)C(=O)CSc1ncccn1 (stereo unspecified) | -16.9% |
| C[C@@H]1CN([C@@H](C)CO)C(=O)c2cc(NC(=O)Nc3ccc4c(c3)OCO4)ccc2O[C@@H](C)CCCCO[C@H]1CN(C)Cc1ccncc1 | -10.2% [at 0.5 µM] |
| Cc1ccc2nc(NC(=O)CCNS(=O)(=O)c3cccs3)sc2c1 | 37.2% |
| CNC[C@@H]1OCCCC[C@H](C)Oc2ccc(NS(=O)(=O)c3ccc(C)cc3)cc2C(=O)N([C@H](C)CO)C[C@H]1C | -8.01% [at 1.1 µM] |
| O=C1NC(Cc2ccc(O)cc2)c2nc3ccc(Br)cc3c(=O)n2-c2cc3ccccc3cc21 (stereo unspecified) | 6.63% [at 8 µM] |
| C[C@@H]1CCCCO[C@@H](CN(C)Cc2ccncc2)[C@H](C)CN([C@@H](C)CO)C(=O)c2cc(NC(=O)Nc3ccc4c(c3)OCO4)ccc2O1 | -10.3% [at 0.5 µM] |
| Cc1ccc(NC(=O)c2ccccc2F)c(NC(=O)c2ccccc2F)c1 | 39.1% [at 16 µM] |
| C[C@@H]1CN([C@H](C)CO)C(=O)c2cccc(NC(=O)Nc3ccc4c(c3)OCO4)c2O[C@H]1CN(C)S(=O)(=O)c1cccs1 | 36.7% [at 1 µM] |
| CN(CC(=O)Nc1ccc(Cl)c(S(=O)(=O)N(C)C)c1)Cc1ccccc1 | 16.8% [at 1 µM] |
| CN1C(=O)c2cc(NC(=O)c3ccc(C#N)cc3)ccc2OC[C@H]2O[C@@H](CC(=O)NC3Cc4ccccc4C3)CC[C@@H]21 | -7.14% |
| Cc1c(CC(C)C)nc(N)c(C#N)c1-c1ccccc1 | 8.97% [at 16 µM] |
| CC1CC(C)(C)CC2(C1)NC(=O)N(CC(=O)OCC(=O)Nc1cc(S(=O)(=O)N3CCCCC3)ccc1Cl)C2=O (stereo unspecified) | 16.1% [at 0.5 µM] |

| Compound | max activity |
| --- | --- |
| CCc1ccc(C(=O)CN2C(=O)NC3(CCCCCC3)C2=O)cc1 | 32.8% |
| COc1ccc(C(=O)N2CCN(c3ccc(C(C)=O)cc3)CC2)cc1S(=O)(=O)N1CCCC1 | 26.7% [at 2.1 µM] |
| COc1ccc(CCNC(=O)CSc2nc3ccsc3c(=O)n2Cc2ccccn2)cc1OC | 23.9% |
| Cc1ccc(S(=O)(=O)Nc2cccc3c2O[C@@H](CN(C)C(=O)Nc2ccc4c(c2)OCO4)[C@@H](C)CN([C@@H](C)CO)C3=O)cc1 | -17.3% |
| CC(=O)N(C)c1ccc(NCc2cc(=O)oc3cc(C)c(O)cc23)cc1 | 19.2% |
| COc1ccc2cc(C(=O)c3ccccc3)c(=O)oc2c1 | 32.6% [at 4.2 µM] |
| C[C@@H]1CN([C@@H](C)CO)C(=O)c2cc(NC(=O)Nc3ccc4c(c3)OCO4)ccc2O[C@@H](C)CCCCO[C@@H]1CN(C)S(=O)(=O)c1cn(C)cn1 | -11% [at 0.5 µM] |
| CC1CCN(c2ccc3c(c2)S(=O)(=O)c2cccc(C(=O)NCc4ccc(F)cc4)c2C3=O)CC1 | 27.9% |
| Cc1ccc(S(=O)(=O)N(C)C[C@H]2OCCCC[C@H](C)Oc3ccc(NC(=O)Nc4ccc5c(c4)OCO5)cc3C(=O)N([C@H](C)CO)C[C@H]2C)cc1 | 10.8% [at 16 µM] |
| C[C@H](CO)N1C[C@H](C)[C@@H](CN(C)C(=O)Nc2ccc3c(c2)OCO3)OCCCC[C@H](C)Oc2ccc(NC(=O)c3ccncc3)cc2C1=O | -9% [at 0.26 µM] |
| CN(C)c1ccc(C(=O)Nc2cccc(S(=O)(=O)N3CCCC3)c2)cc1 | 25% [at 16 µM] |
| Cc1ccc(S(=O)(=O)Nc2cccc3c2O[C@H](CN(C)C(=O)Nc2ccc4c(c2)OCO4)[C@H](C)CN([C@H](C)CO)C3=O)cc1 | -21.3% |
| CCC(SC1=Nc2ccccc2C2=NC(CC(C)C)C(=O)N12)C(=O)Nc1ccc2c(c1)OCO2 (stereo unspecified) | -19.3% |
| C[C@H]1CN([C@@H](C)CO)C(=O)Cc2cc(NC(=O)Nc3ccc4c(c3)OCO4)ccc2O[C@H]1CN(C)Cc1ccccc1 | 12.3% [at 8 µM] |
| C[C@H]1CN([C@@H](C)CO)C(=O)Cc2cc(NC(=O)Nc3ccc4c(c3)OCO4)ccc2O[C@@H]1CN(C)Cc1ccccc1 | -4.95% [at 2.1 µM] |
| CCn1c(=N)n(CC(=O)c2ccc(Br)s2)c2ccccc21 | 15.9% |
| CN(C)c1ccc(-c2nnn(Cc3ccccc3Br)n2)cc1 | -12.5% |
| CCOC(=O)c1cc(-c2sc(NC(=O)c3ccccc3)nc2C)n(-c2ccc(Br)cc2)n1 | 24% |
| O=C(c1ccc2ccccc2c1O)N1CCCCC1 | -23.4% |
| C[C@@H]1CN([C@@H](C)CO)C(=O)c2cc(NS(=O)(=O)c3ccc(F)cc3)ccc2O[C@H]1CN(C)C(=O)Nc1ccc2c(c1)OCO2 | -5.95% [at 0.5 µM] |
